Compound activity deposited in PubChem by Broad Institute.
Hits are enriched below; roughly 3.3% of the tested compounds scored in any of these assays.
SIRT5 block = sirtuin-5 (human) deacylase inhibition; AID 652115; Purified SirT5, succinyl-peptide AMC, trypsin-coupled fluorescence; Q9NXA8; inhibition, % at 15 µM; actives 1.1% (n = 330,000); in the data active = inhibition above about 15%
FGF22 binding = FGF22 (human) thermal shift binding; AID 651658; recombinant FGF22 thermal shift, SYPRO orange fluorescence; percent of sucrose octasulfate shift, DMSO zero; activity (Tm shift, normalised), % at 9.99 µM; actives 1.5% (n = 340,000);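 active = mean Tm shift, scaled 0 neutral to 100 positive control, at about 1.3% or above, every replicate too, limit read from the data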
Target sequence (Q9HCT0 whole entry, looked up): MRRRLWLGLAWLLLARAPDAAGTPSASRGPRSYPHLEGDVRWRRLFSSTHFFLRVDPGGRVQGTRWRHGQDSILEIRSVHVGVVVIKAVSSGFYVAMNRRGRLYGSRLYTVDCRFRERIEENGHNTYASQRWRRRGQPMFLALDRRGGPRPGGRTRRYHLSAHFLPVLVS
GSIS activator = primary screen for activators of insulin secretion dependent on glucose, INS-1E cells, GLuc reporter luminescence; activation, % at 16.6 µM; INS-1E GLuc reporter insulin secretion, 2-3 h; actives 0.61% (n = 370,000);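 active = lowest replicate activation of at least 40%, so every replicate reaches that level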
ERAP1 HTS inh = blocks human ERAP1 aminopeptidase activity | AID 652197 | actives 0.15% (n = 340,000) | recombinant ERAP1, Leu-AMC fluorescence, 60 min | inhibition, % at 10.7 µM;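 active = mean replicate inhibition of at least 30%, or all replicates individually reaching that 30% level; inactive = mean below 30% and not every replicate reaching it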
CASP6 VEID inh = caspase-6 (human) enzyme inhibition | P55212 | purified caspase-6, Z-VEID-R110 cleavage fluorescence | inhibition, % at 12.5 µM | actives 0.53% (n = 350,000);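 active = mean inhibition across replicates at least about 35%, with every replicate also reaching that limit, limit read from the data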
Target sequence (P55212 24-179 limits assumed): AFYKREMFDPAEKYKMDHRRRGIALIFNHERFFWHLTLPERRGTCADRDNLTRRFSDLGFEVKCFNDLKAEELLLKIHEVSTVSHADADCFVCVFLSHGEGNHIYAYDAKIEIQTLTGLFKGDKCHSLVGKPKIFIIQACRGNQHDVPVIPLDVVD
Target sequence (P55212 194-293 limits assumed): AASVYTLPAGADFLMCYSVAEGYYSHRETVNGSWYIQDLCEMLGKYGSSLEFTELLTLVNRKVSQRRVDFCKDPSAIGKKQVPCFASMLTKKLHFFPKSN
Each line names hits and unclear results; the compound was inactive in the other large screens.

C[C@@H]1CCCCO[C@H](CN(C)C(=O)CCCN(C)C)[C@H](C)CN([C@H](C)CO)C(=O)c2cc(NC(=O)C3CCCCC3)ccc2O1	none
C=C1C(C(=O)Nc2cccc(OC)c2)C1C(=O)Nc1cccc(OC)c1 (stereo unspecified)	FGF22 binding 44
C[C@@H]1CN([C@@H](C)CO)C(=O)c2cc(C#CC3(O)CCCC3)cnc2O[C@H]1CN(C)C(=O)C1CC1	none (no result: SIRT5 block, FGF22 binding, ERAP1 HTS inh, CASP6 VEID inh)
CCCOc1ccc(N/C=C/C(=O)c2ccc(OC)c(OC)c2)cc1	SIRT5 block 16.7
CCN1CCN(CCNC(=O)c2ccc(/C=C3\Sc4ccccc4N(Cc4ccccc4F)C3=O)cc2)CC1	none (no result: ERAP1 HTS inh)
O=C(CCN1CCCCC1)N[C@@H]1CC[C@@H](CCNS(=O)(=O)c2ccc(F)cc2)O[C@H]1CO	none
O=C(CCS(=O)(=O)c1ccc(Br)cc1)NC1CCCCCC1	CASP6 VEID inh 61
O=C(O)c1ccc(Cn2c(SCc3cc(=O)n4cc(Br)ccc4n3)nc3ccsc3c2=O)cc1	FGF22 binding 43.4
COCC(=O)N1CCC2(CC1)CN(C(=O)CN1CCOCC1)[C@@H](CO)c1c2c2ccc(OC)cc2n1C	none
O=C(C[C@H]1CC[C@@H](NC(=O)c2ccccc2)[C@@H](CO)O1)Nc1ccc(-c2ccccc2)cc1	none
COc1ccc2[nH]c(C)c(CCNC(=S)Nc3ccccc3OC)c2c1	FGF22 binding 43
Cc1c(CCC(=O)O)c(=O)oc2c(C)c(OCc3cc4c(cc3Cl)OCO4)ccc12	CASP6 VEID inh 42.7 (no result: ERAP1 HTS inh)
CCn1c(CNC(=O)c2ccco2)nnc1SCC(=O)c1ccc(OC)cc1	FGF22 binding 43
C[C@@H]1CN([C@H](C)CO)C(=O)c2cccc(NC(=O)c3nc4ccccc4s3)c2O[C@H]1CN(C)C(=O)Nc1ccc(C(F)(F)F)cc1	none
O=C(COc1ccc(S(=O)(=O)NC2CCCCC2)cc1)NC1CCCC1	FGF22 binding 43
CCN(CC)Cc1c(C(=O)N/N=C/c2ccc(C)o2)nnn1-c1nonc1N	SIRT5 block 84.6
COc1ccccc1C(O)(C(=O)NNc1ccccc1C)c1ccccc1OC	FGF22 binding 43
COc1cccc(NC(=O)c2ccccc2)c1	SIRT5 block 32
Cc1ccc(O)c(C2=NOC(O)(C(F)(F)C(F)F)C2)c1 (stereo unspecified)	none
Cc1c(N=NC2=C(O)CCCC2=O)c(=O)n(-c2ccccc2)n1C	SIRT5 block 26
C[C@H]1CN([C@@H](C)CO)S(=O)(=O)c2ccc(-c3cccc(F)c3)cc2O[C@@H]1CN(C)S(=O)(=O)c1ccccc1	SIRT5 block 16
O=C(C[C@@H]1CC[C@@H](NC(=O)Nc2ccc(F)cc2)[C@@H](CO)O1)NCc1cccc(F)c1	none
C[C@@H]1CN([C@H](C)CO)C(=O)c2ccccc2-c2ccccc2CO[C@@H]1CN(C)C(=O)Cc1ccccc1	none
Cc1cc(S(=O)(=O)Nc2nc(CN3CCOCC3)nc3sc4c(c23)CCC4)cc(C)c1C	none
CCOc1ccc2oc(C(=O)N(C)CCc3ccc(OC)c(OC)c3)c(C)c2c1	GSIS activator 50
C[C@H]1CN([C@@H](C)CO)C(=O)c2cc(NC(=O)Cc3cn(C)c4ccccc34)ccc2O[C@H]1CN(C)S(C)(=O)=O	none
CNC(=O)C[C@@H]1CC[C@H]2[C@H](COc3ccc(NC(=O)c4cc(F)cc(F)c4)cc3C(=O)N2C)O1	none
OCCCNC(=S)Nc1ccc(Oc2ccccc2)cc1	FGF22 binding 44
C[C@H]1CN([C@@H](C)CO)S(=O)(=O)c2ccc(C#CC(C)(C)O)cc2O[C@@H]1CN(C)C(=O)CN(C)C	none
C[C@H]1CCCCO[C@@H](CN(C)C(=O)c2ccccc2)[C@@H](C)CN([C@@H](C)CO)C(=O)c2cc(NS(C)(=O)=O)ccc2O1	none
CC(O)c1nc2ccccc2n1Cc1ccccc1 (stereo unspecified)	none
COC(=O)c1ccc(CNC(=O)CCc2c[nH]c3ccccc23)cc1	GSIS activator 50
